Bioassay records from PubChem.
Tb PYK inh: T. brucei pyruvate kinase inhibition | 0.12% of 410,000 active | AID 624173 | Potency, µM (titrated, usually from 76.8 µM), most hits filed as inhibitors | Q57TT1 | TbPYK enzyme, Kinase-Glo Plus ATP luminescence, 45 min; note: nearly all actives have a fitted effect of over 50% in size
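Assay buffer: 50 mM TEA pH 7.2, 100 mM KCl, 10 mM MgCl2, 0.05% BSA, 0.01% Tween-20. Pyruvate kinase from T. brucei plus substrate met compound, then ADP (130 uM final). Luminescence was read post 45 min RT.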
AMA1 RON2 block: AMA1-RON2 (P. falciparum) interaction inhibition. AlphaScreen AMA1-biotinylated RON2 peptide binding. AID 720542. 0.2% of 360,000 active. Potency, µM (series often up to 58.2 µM), actives largely listed as inhibitors; note: nearly all actives have a fitted effect of over 45% in size
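AMA1 (3D7) with his tag at 25 nM final met compounds first, then biotinylated RON2 peptide at 25 nM; detection used donor plus acceptor beads, 10 µg/mL apiece, read by AlphaScreen after 30 min at room temperature.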
LmPK inh: blocks Leishmania mexicana pyruvate kinase activity; purified LmPK, Kinase-Glo ATP luminescence, 1 h; Potency, µM (highest dose often 57.5 µM), usual class: inhibitors; 0.37% of 290,000 active; AID 1721
Target sequence (Q27686 whole entry, looked up): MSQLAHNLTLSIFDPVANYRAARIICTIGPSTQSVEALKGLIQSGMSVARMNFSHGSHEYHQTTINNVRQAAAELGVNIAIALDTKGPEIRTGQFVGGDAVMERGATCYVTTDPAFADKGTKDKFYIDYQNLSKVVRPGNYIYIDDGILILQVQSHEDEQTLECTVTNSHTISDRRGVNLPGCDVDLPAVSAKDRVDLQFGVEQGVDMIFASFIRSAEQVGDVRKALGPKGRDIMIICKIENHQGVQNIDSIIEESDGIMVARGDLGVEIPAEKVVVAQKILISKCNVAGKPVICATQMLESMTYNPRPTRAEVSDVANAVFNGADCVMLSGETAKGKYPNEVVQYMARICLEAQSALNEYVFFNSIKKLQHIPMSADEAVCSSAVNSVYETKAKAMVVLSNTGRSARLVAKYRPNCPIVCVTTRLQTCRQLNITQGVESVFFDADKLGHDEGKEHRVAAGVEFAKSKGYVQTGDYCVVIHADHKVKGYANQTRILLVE
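In 50 mM imidazole pH 7.2 with 7 mM MgCl2, LmPK (0.1 nM) turned over PEP (0.5 mM) and ADP (0.1 mM) for 1 h at room temperature. Luciferase read-out of ATP.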
RE007 growth inh: less growth of the S. pombe RE007 Vpr strain | S. pombe RE007 Vpr strain, BacTiter-Glo ATP luminescence, 24 h | Potency, µM (doses to about 92.2 µM), usual class: inhibitors | 0.21% of 360,000 active | AID 651644; active = well fitted falling curve with a large enough effect; inconclusive = small, poorly fitted or top-dose-only effect; inactive = no such curve, though single readings can be large or run the other way; note: nearly all actives have a fitted effect of over 50% in size
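Fission yeast RE007 carrying one integrated HIV-1 vpr copy, seeded at OD 0.01 in PMG+AL medium with 23 nL pinned compound. Grown 24 h at 30 degrees; viability read by BacTiter-Glo luminescence after 5 min.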
Large screens that a line does not name were inactive. An excerpt weighted towards active compounds, which were near 0.68% of everything screened. Unless noted, calls come from the whole dose curve; as a rule, active = well fitted curve in the direction sought with a large enough effect; inconclusive = small, poorly fitted or top-dose-only effect, or another doubt; inactive = no such curve, though single readings can be large; an effect the other way counts as inactive or inconclusive.

Cc1c(Cl)c(-c2n[nH]c(=S)n2-c2ccc(F)cc2)nn1C	Tb PYK inh 4µM, LmPK inh inconclusive
CCOc1ccc(-n2cc(-c3ccc(OC)c(OC)c3)[nH]c2=S)cc1	Tb PYK inh 1.1µM, LmPK inh inconclusive
COC(=O)c1ccc(N2C(=O)CC(N3CCN(c4ccccc4)CC3)C2=O)cc1 (stereo not given)	RE007 growth inh inconclusive (no result: LmPK inh)
O=C(c1ccco1)N(Cc1ccc([N+](=O)[O-])cc1)c1ccc(Cl)cc1	none
CCOC(=O)N1CCC(NC(=O)c2cc(C(=O)NCc3ccc(F)cc3)ccc2CO)CC1	none
CCOc1cc(/C=N/O)ccc1OCc1ccc(C)cc1	none
Cc1ccc(-n2c(-c3ccco3)n[nH]c2=S)cc1	Tb PYK inh 6.3µM, LmPK inh inconclusive
COC(=O)c1ccc(N2C(=O)CC(N3CCOCC3)C2=O)cc1 (stereo not given)	RE007 growth inh 28µM
CCCCCCC(=O)N(O)C1CC(=O)N(c2ccc(C)cc2)C1=O (stereo not given)	none (no result: Tb PYK inh)
COc1ccc(N2C(=O)CC(N3CCC(O)(c4cccc(C(F)(F)F)c4)CC3)C2=O)cc1 (stereo not given)	RE007 growth inh 32µM
CCCCCCC(=O)N(O)C1CC(=O)N(c2ccc(Cl)cc2)C1=O (stereo not given)	RE007 growth inh 4µM
COc1ccc(N2C(=O)CC(N3CCN(c4ccc(S(=O)(=O)N5CCCC5)cc4)CC3)C2=O)cc1 (stereo not given)	none
CC(Sc1ncnc2sc(-c3ccccc3)cc12)C(=O)N1CCNC1=O (stereo not given)	none (no result: LmPK inh)
COc1ccc(N2C(=O)CC(C3CCCO3)C2=O)cc1 (stereo not given)	none
CCCN1CCc2cccc3c2[C@H]1Cc1ccc(O)c(O)c1-3	AMA1 RON2 block inconclusive (no result: LmPK inh)
Oc1cccc(Nc2c3ccccc3nc3ccccc23)c1	none (no result: RE007 growth inh)
O=C1CC(N2CCN(c3ccc(O)cc3)CC2)C(=O)N1c1ccc2c(c1)OCO2 (stereo not given)	Tb PYK inh inconclusive
CCOc1ccc(OCC(=O)NCCc2nc3ccccc3[nH]2)cc1	none
COC(=O)C1=C(O)/C(=C/c2cccc(OC)c2O)N=C1C	LmPK inh 25µM
Cc1cccc(OCCCSc2nc3ccccc3[nH]2)c1	RE007 growth inh 45µM
Cc1ccc(C)c(NC(=O)CCC(=O)NNC(=O)c2cccc([N+](=O)[O-])c2)c1	none
Fc1ccc(CSc2nc3ccccc3[nH]2)c2ccccc12	RE007 growth inh 13µM
COc1ccc(N2C(=O)CC(N3CCCCC3)C2=O)cc1 (stereo not given)	RE007 growth inh 18µM
O=C1CC(N2CCCCCC2)C(=O)N1c1ccc(F)cc1 (stereo not given)	RE007 growth inh 10µM
Fc1ccc(CSc2nc3ccccc3[nH]2)cc1	LmPK inh 22µM, RE007 growth inh inconclusive
Brc1ccc(CNc2cc3c(cc2Br)OCCO3)cc1	AMA1 RON2 block 13µM
CCn1nccc1C(=O)Nc1ccc(Cl)cn1	LmPK inh 28µM
Fc1ccc(-n2c(-c3cc(C4CC4)[nH]n3)n[nH]c2=S)cc1Cl	Tb PYK inh inconclusive, LmPK inh 11µM
CCN(CC)CCCNC(=O)c1cnc(SC)nc1-c1ccccc1	none (no result: AMA1 RON2 block, LmPK inh, RE007 growth inh)
O/N=C/c1cc(Br)ccc1OCc1cccc(F)c1	RE007 growth inh inconclusive
O=[N+]([O-])c1ccc2c(c1)Cc1cc(F)ccc1-2	AMA1 RON2 block inconclusive (no result: LmPK inh)
CCOc1ccc(-n2c(-c3ccco3)n[nH]c2=S)cc1	Tb PYK inh inconclusive, LmPK inh inconclusive
Cc1cc(Cl)ccc1NNC(=O)c1cccs1	AMA1 RON2 block 20µM
Cn1cc(Cl)c(-c2n[nH]c(=S)n2-c2ccc(F)cc2)n1	Tb PYK inh inconclusive
O=C1CC(N2CCSCC2)C(=O)N1c1ccc(F)cc1 (stereo not given)	RE007 growth inh 25µM
O=C1C=CC(=O)N1c1ccc2c(c1)Cc1cc(F)ccc1-2	Tb PYK inh inconclusive, RE007 growth inh 2.8µM (no result: LmPK inh)
CC(=O)Nc1ccc2c(c1)Cc1cc(N3C(=O)C=CC3=O)ccc1-2	Tb PYK inh inconclusive, RE007 growth inh 4.5µM (no result: LmPK inh)
COc1ccc(OC)c(/C=N/N=C(\N)c2nonc2N)c1	none
COC(=O)C1=C(O)/C(=C\c2cc(C)n(-c3ccc(F)cc3)c2C)N=C1C	none
CCn1nccc1C(=O)Nc1cc(Cl)cc(Cl)c1	none
Cc1cccc(OCC(=O)NNC(=O)CCCCC(=O)NNC(=O)COc2cccc(C)c2)c1	none
Cc1ccc(COc2ccc(Br)cc2/C=N/O)cc1	RE007 growth inh 32µM
COc1ccc(C(=O)Nc2ccccc2C(=O)N/N=C/c2ccco2)cc1	Tb PYK inh inconclusive, LmPK inh 25µM, RE007 growth inh 18µM
CCOc1ccc(N2C(=O)CC(N3CCC(O)(c4ccc(Br)cc4)CC3)C2=O)cc1 (stereo not given)	RE007 growth inh 35µM
Cc1ccc(C)c(OCCC(=O)Nc2ccccc2C(=O)NC2CC2)c1	none (no result: LmPK inh)
O/N=C/c1cc(Br)ccc1OCc1ccc(F)cc1	RE007 growth inh 35µM (no result: LmPK inh)
Fc1ccc(-n2c(-c3ccco3)n[nH]c2=S)cc1	Tb PYK inh 8.9µM, LmPK inh inconclusive
Cc1ccc(-n2ncc(Br)c(Br)c2=O)cc1	RE007 growth inh 16µM
CN1CCc2cccc3c2[C@H]1Cc1ccc(O)c(O)c1-3	Tb PYK inh inconclusive, AMA1 RON2 block 10µM
O=C1[C@@H]2C(c3cccnc3)=NO[C@@H]2C(=O)N1c1ccc(Br)cc1	RE007 growth inh 22µM
CC(C)n1c(=O)[nH][nH]c1=S	Tb PYK inh 3.5µM
CC(C)n1c(-c2ccc(C(C)(C)C)cc2)n[nH]c1=S	Tb PYK inh inconclusive, LmPK inh 8.9µM
COc1ccc(N2C(=O)CC(N3CCCC4CCCCC43)C2=O)cc1 (stereo not given)	RE007 growth inh 7.1µM
COC(=O)c1ccc(CNC(=O)c2ccc(S(=O)(=O)N3CCCC(C)C3)cc2)cc1 (stereo not given)	none (no result: LmPK inh)
O=C(NC(=S)Nc1ccc(S(=O)(=O)Nc2nccs2)cc1)C1CC1	none
O=C(Nc1ccccc1C(=O)N/N=C/c1ccncc1)c1ccccc1	Tb PYK inh inconclusive, LmPK inh 25µM, RE007 growth inh 8.9µM
O=C1CC(N2CCCCCC2)C(=O)N1c1ccc2c(c1)OCO2 (stereo not given)	RE007 growth inh 6.3µM
O=C(O)c1cc(NC(=O)c2ccc([N+](=O)[O-])cc2)cc(NC(=O)c2ccc([N+](=O)[O-])cc2)c1	none
Cc1ccc(N2C(=O)[C@@H]3C(c4cccnc4)=NO[C@@H]3C2=O)c(C)c1	none
CCN(CC)Cc1cc(Nc2c3ccccc3nc3c4ccccc4n(C)c23)cc(CN(CC)CC)c1O	Tb PYK inh inconclusive, AMA1 RON2 block 11µM (no result: LmPK inh)
NC(=O)c1ccc(NC(=O)CS(=O)(=O)c2cn(CC(=O)N3CCCC3)c3ccccc23)cc1	none
CCOc1cc(S(=O)(=O)Nc2ccncc2)ccc1F	none
CC(C)n1c(=O)[nH]c2ccccc21	none
O=C(Nc1ccc([N+](=O)[O-])cc1)C(=O)Nc1cccc(C(=O)O)c1	Tb PYK inh inconclusive, LmPK inh 25µM, RE007 growth inh inconclusive
